# Most compounds without a hit are left out; they make up all but 3% or so of the library.
# MITF TRPM1 inh: reduces MITF-dependent TRPM1 promoter luciferase signal | SK-MEL-5 TRPM1 promoter luciferase, 24 h | inhibition, % at 12.5 µM | 330,000 tested, 0.83% active;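 active means mean inhibition across replicates of 60% or more, whatever share of single replicates reaches that level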
# HIF-2a inh: blocks HIF-2a reporter activity. 786-0 RCC cells HIF-2a reporter, luciferase luminescence, overnight. 360,000 tested, 0.72% active. AID 624352. inhibition, % at 18.8 µM;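 active means inhibition of the luminescence signal of 40% or more relative to plate controls, in a single-dose primary screen at 18.75 µM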
# ABHD5-PLIN5 inh: inhibitors of human ABHD5-perilipin-5 interaction | Split G. princeps luciferase complementation, luminescence, 4 h | inhibition, % at 4 µM | 360,000 tested, 0.78% active | AID 602281;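 active means inhibition above the mean inhibition across every tested compound plus 3 SD, cut at about 22% in these data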;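 further: 0% = DMSO only wells and the 100% control is not disclosed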
# Target sequence (Q00G26 whole entry, looked up): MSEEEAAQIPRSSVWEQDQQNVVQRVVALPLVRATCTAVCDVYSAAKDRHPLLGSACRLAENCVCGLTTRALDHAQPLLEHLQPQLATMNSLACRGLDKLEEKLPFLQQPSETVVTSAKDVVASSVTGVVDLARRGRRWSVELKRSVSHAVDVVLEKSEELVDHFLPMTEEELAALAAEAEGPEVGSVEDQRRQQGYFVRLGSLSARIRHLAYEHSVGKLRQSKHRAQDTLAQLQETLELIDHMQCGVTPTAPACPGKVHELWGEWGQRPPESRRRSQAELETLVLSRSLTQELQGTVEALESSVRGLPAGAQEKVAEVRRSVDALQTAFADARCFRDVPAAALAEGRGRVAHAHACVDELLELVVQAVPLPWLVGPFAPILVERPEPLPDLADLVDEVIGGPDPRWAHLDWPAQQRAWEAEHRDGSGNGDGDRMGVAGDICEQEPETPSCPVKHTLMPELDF
# Target sequence (Q8WTS1 whole entry, looked up): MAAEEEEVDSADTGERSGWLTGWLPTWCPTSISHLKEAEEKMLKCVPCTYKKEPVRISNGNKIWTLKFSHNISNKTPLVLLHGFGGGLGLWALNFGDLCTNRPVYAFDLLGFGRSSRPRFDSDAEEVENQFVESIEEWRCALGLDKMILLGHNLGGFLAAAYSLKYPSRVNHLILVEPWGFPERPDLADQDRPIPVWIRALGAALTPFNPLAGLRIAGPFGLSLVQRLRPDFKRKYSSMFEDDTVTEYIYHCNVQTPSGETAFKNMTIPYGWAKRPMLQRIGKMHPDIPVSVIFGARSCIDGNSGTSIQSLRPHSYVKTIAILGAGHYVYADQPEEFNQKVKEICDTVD
# CF NFkB block: inhibitors of cystic fibrosis induced NF-kB; KKLEB NF-kB-GFP reporter, PAF-induced, GFP fluorescence overnight; inhibition, % at 5 µM; 360,000 tested, 0.86% active; AID 588850;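 active means at least 50% inhibition at 5 µM, scaled per plate between neutral and stimulator controls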;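 further: PAF is a Pseudomonas aeruginosa culture filtrate used as stimulus; plate controls were PAF-stimulated DMSO wells for no effect and unstimulated DMSO wells for full effect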
# Peg3 prom inh: Peg3 promoter activity inhibition. HeLa PEG-Prom luciferase reporter, luminescence, overnight. 360,000 tested, 1.7% active. inhibition, % at 20 µM;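 active means inhibition of at least 50% at 20 µM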
# KKLEB tox: CF airway cell cytotoxicity counter-screen; KKLEB CF airway cells viability, ATPlite luminescence, overnight; hits give low values; cells stimulated with P. aeruginosa culture filtrate; activity change (cytotoxicity), % at 5 µM; 360,000 tested, 0.36% active; AID 602141;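 active means corrected activity change at or below -50% at 5 µM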
# Mdm2-MdmX confirm: Mdm2/MdmX (human) interaction inhibition, confirmed; shares compounds with HIF-2a inh; SaOS-2 split-luciferase Mdm2/MdmX complementation, luminescence; inhibition, % at 8 µM; 740 tested, 99% active;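 active means mean inhibition of the luminescence signal across two replicates at or above 26 percent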
# HIF-2a inh conf: HIF-2a inhibition, single concentration confirmation; shares compounds with HIF-2a inh; 786-0 RCC cells, HIF-2a luciferase reporter luminescence, overnight; inhibition, % at 18.8 µM; 1,800 tested, 56% active; AID 651580;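 active means mean inhibition across four replicates of at least 40 percent at the single tested concentration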
# HIF-1a counter: counter-screen for HIF-2a inhibitors: HIF-1a inhibition in MiaPaCa-2 cells. shares compounds with HIF-2a inh. MiaPaCa-2 HIF-1a luciferase reporter, desferoxamine, overnight. inhibition, % at 18.8 µM. 1,800 tested, 72% active;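 active means mean inhibition of the reporter signal across four replicates at the single tested dose of 50% or more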
# Starred values were filed as active, the others as inactive; x = no result shown.
SMILES,MITF TRPM1 inh,HIF-2a inh,ABHD5-PLIN5 inh,CF NFkB block,Peg3 prom inh,KKLEB tox,HIF-2a inh conf,HIF-1a counter,others
Cc1cc(C)c2nc(C)cc(N/N=C/c3ccc(O)cc3)c2c1,86.0*,92.8*,4.5,8.3,108.3*,-80.8*,x,x,Mdm2-MdmX confirm=103.0*
CCc1nc2ccc(C(=O)Nc3cc(-c4ccccc4)ccc3OC)cn2c1N(CC)Cc1cccc(Br)c1,x,-38.3,-1.5,14.2,-0.4,-23.7,x,x,
CC1(C)Cc2c(sc(NC(=O)COc3ccc(Cl)cc3)c2C(N)=O)C(C)(C)N1,1.1,6.5,8.9,-3.3,41.6,-29.0,x,x,
O=C(CSc1cccc(C(F)(F)F)c1)Nc1ccc(N2CCOCC2)cc1,3.1,-7.3,-3.1,-3.7,0.6,-20.4,x,x,
CCOc1ccc(C2C(C(=O)OC)=CN(C(C)c3ccccc3)C=C2C(=O)OC)cc1 (stereo not given),-6.7,19.1,2.5,6.6,19.8,-15.1,x,x,
COC(=O)CCCNC(=O)CCc1nnc(-c2ccc(-c3ccccc3)cc2)o1,17.4,48.2*,-1.1,-17.8,-90.2,11.7,52.4*,26.3,
O=C(Nc1ccc2c(c1)OCCO2)C1c2ccccc2OCC(=O)N1C1CC1 (stereo not given),x,-0.2,-2.6,x,x,x,x,x,
COc1ccc(-c2csc3ncnc(Nc4ccc(O)cc4)c23)cc1,13.4,21.2,0.1,32.1,2.2,-2.2,x,x,
COc1ccc(C(=O)Nn2c(SCC(=O)NCC3CCCO3)nc3ccccc3c2=O)cc1 (stereo not given),-2.0,48.8*,4.0,5.4,13.3,-5.6,59.5*,49.5,
CCN1C(=O)CS/C1=N\S(=O)(=O)c1ccc(Cl)cc1,-8.9,6.4,-2.8,6.2,-14.0,-10.4,x,x,
Cc1ccc(N(CCC#N)C(=O)CCl)cc1C,33.7,33.4,3.5,24.5,46.5,-25.6,x,x,Mdm2-MdmX confirm=102.7*
C=CC(=O)Nc1ccc(Nc2nc(NC3CCC(N(C)C)CC3)nc3c2ncn3C(C)C)cc1 (stereo not given),86.5*,75.6*,-3.9,94.0*,107.1*,-73.5*,x,x,Mdm2-MdmX confirm=103.0*
O=c1oc(CCCO)cc2ccc(/C=C/c3cccc([N+](=O)[O-])c3)cc12,-89.9,-317.9,3.1,-1.1,-425.9,-16.9,x,x,
Cn1nc(C(=O)NNC(=O)CCc2ccccc2Cl)c2ccccc2c1=O,-4.3,13.3,1.3,-2.1,10.9,9.6,x,x,
CC(=O)c1ccc(-c2ccc(C(=O)Nc3nc(-c4ccccn4)cs3)o2)cc1,4.4,-69.5,-0.7,-12.7,75.7*,2.1,x,x,Mdm2-MdmX confirm=99.2*
COc1cc(OC)c(OC)cc1/C=C/C(=O)c1ccc(NS(=O)(=O)c2ccc(C)cc2)cc1,19.6,58.6*,13.0,1.7,25.9,13.9,34.4,50.4*,
CCC(C)[C@H]1CNC(=O)C(=O)N1CCCCC1CCCCC1 (stereo not given in full),x,12.5,16.7,x,x,x,x,x,
NS(=O)(=O)c1ccc(CNC(=O)/C=C/c2cccc(Cl)c2)cc1,7.4,15.2,-1.6,-8.5,9.5,-2.0,x,x,
N=c1sc2ccccc2n1-c1ccccc1,-0.5,-13.3,-4.9,2.2,21.6,0.1,x,x,
Cc1ccc2c(c1)/C(=C/c1ccccc1C)C(=O)N2,-10.0,12.7,7.2,5.4,26.1,-9.7,x,x,
CCOc1ccc(C(=O)Nc2nnc(SCC(=O)NCC3CCCO3)s2)cc1 (stereo not given),47.7,54.5*,-1.0,15.0,20.5,-36.0,59.0*,-1.3,
Cc1ccc(N(C)S(=O)(=O)c2c[nH]c3ccc([N+](=O)[O-])cc23)cc1,-14.5,2.9,-3.9,-8.2,35.6,-3.8,x,x,
COc1ccc(C(=O)N(C)c2ccccc2C(=O)NCCc2ccccc2)cc1,11.0,18.6,2.3,-10.0,20.1,10.4,x,x,
O=S(=O)(NC1CC1)c1ccc(Br)cc1N1CCC[C@H]1CO,-1.8,8.4,-1.2,11.3,13.7,-14.5,x,x,
CN(CC(=O)Nc1c(Cl)cccc1Cl)C(=O)CNC(=O)c1ccc2ccccc2c1,-3.3,-20.0,3.6,-7.8,-25.1,-7.4,x,x,
SMILES,MITF TRPM1 inh,HIF-2a inh,ABHD5-PLIN5 inh,CF NFkB block,Peg3 prom inh,KKLEB tox,HIF-2a inh conf,HIF-1a counter,others
Cc1ccc(-n2c(C)c([N+](=O)[O-])c3ccc(O)c(CN(C)C)c32)cc1,-6.3,8.3,0.2,82.3*,16.1,-18.5,x,x,Mdm2-MdmX confirm=92.2*
COc1ccc(/C=C/C(=O)c2cc(Cl)cc(Cl)c2O)c(OC)c1,-24.6,-10.6,0.1,15.2,-0.7,-7.4,x,x,
O=C1C=C(O)c2cccc(O)c2C1=O,22.1,-2.4,-21.9,-18.1,14.1,-4.9,x,x,
COC(=O)c1ccc(/C=C(\C#N)C(=O)NC(C)c2ccccc2)cc1 (stereo not given),81.3*,66.7*,11.0,76.6*,104.0*,-13.1,48.3*,105.1*,
CC(NC(=O)CCc1nnc(-c2ccc(-c3ccccc3)cc2)o1)c1nccs1 (stereo not given),34.5,40.1*,6.5,9.9,-72.7,-4.5,51.2*,37.1,
CCCCC(=O)NC(c1ccc(Cl)cc1Cl)c1ccc2cccnc2c1O (stereo not given),44.5,-46.2,6.3,-27.5,54.1*,-8.1,x,x,Mdm2-MdmX confirm=84.7*
CN1CC2=Cc3ccccc3OC23Oc2ccccc2C=C3C1,16.9,92.1*,17.6,-1.1,69.2*,-4.3,20.3,79.2*,
CCC(C)[C@H](N)C(=O)N[C@H]1CCC2C3CC=C4C[C@@H](O)CC[C@]4(C)C3CC[C@@]21C (stereo not given in full),x,85.6*,10.6,31.9,110.2*,-67.4*,-1.1,50.2*,
COC(=O)c1ccccc1NC(=O)CSc1nc(Nc2ccccc2)nc(N2CCOCC2)n1,-50.6,40.6*,3.7,22.8,23.4,2.4,28.4,70.2*,
CCc1ccc2nc(N(CCN(C)C)C(=O)/C=C/c3cccs3)sc2c1,8.1,6.8,4.8,41.2,36.9,-22.0,x,x,
COC(=O)COc1ccc(S(=O)(=O)N2CCN(c3ccc(F)cc3)CC2)cc1,-7.3,46.2*,4.2,7.8,-1.2,0.3,21.9,4.8,
O=c1c2ccccc2nc(/C=C/c2ccc([N+](=O)[O-])o2)n1CCCO,97.8*,79.5*,3.1,-1.6,104.1*,-7.5,53.9*,105.8*,
CC(=O)Nc1ccc(C(=O)N2CCCCC2c2cc(C(=O)NCc3cccnc3)no2)cc1 (stereo not given),x,7.9,-10.6,-22.2,-2.0,13.7,x,x,
COc1ccc(C)cc1N1C(=N)/C(=C2/Nc3ccccc3S2)C(c2ccccc2)C1=O (stereo not given),3.2,83.0*,4.1,-6.3,90.6*,-0.3,-11.1,88.2*,

# Bioassay records: PubChem BioAssay, several laboratories
